This is a sample that favours compounds with a hit; in the whole collection about 12% have one here.
Pf growth 48h: P. falciparum growth inhibition at 48 hours (one generation); P. falciparum luciferase growth in erythrocytes, 48 h; Potency, µM (top dose mostly 28.7 µM), for inactives: at the highest dose activity change, negative = inhibition, actives largely listed as inhibitors; 310,000 compounds, 5.9% hits; also: % is scaled to controls: 0 for no effect and ±100 for the full control effect
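Luminescence readout; reporter = integrated firefly luciferase in P. falciparum. RBC culture at 2% hematocrit, 0.1% parasitemia final, 37 C/5% CO2; decreased signal taken as growth inhibition.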
Pf growth 96h: P. falciparum growth inhibition at 96 hour, primary screen for plastid delayed-death inhibitors; 320,000 compounds, 6.9% hits; Potency, µM (titrated, usually from 28.7 µM), for inactives: top-dose activity change, negative = inhibition, hits mostly inhibitors; P. falciparum luciferase reporter growth, 96 h; also: % is scaled to controls: 0 for no effect and ±100 for the full control effect
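Delayed-death screen, second-generation endpoint: infected erythrocytes, 2% hematocrit, 0.05% parasitemia final; 96 hours at 37 C, 5% CO2; luciferase detection reagent; luminescence decrease equals reduced growth.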
Sm TGR block: S. mansoni TGR enzyme inhibition. purified TGR, DTNB reduction, TNB absorbance 405 nm. AID 485364. 360,000 compounds, 3% hits. Potency, µM (highest dose often 114 µM), inactives show at the top dose activity change, negative = inhibition, actives largely listed as inhibitors; also: % is scaled to controls: 0 for no effect and ±100 for the full control effect; nearly all actives have a fitted effect of over 60% in size
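Kinetic colorimetric format: TGR-catalysed, NADPH-driven DTNB reduction monitored via TNB absorbance. Enzyme dispensed at 20 nM; compound exposure 15 min at room temperature before reaction start.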
SARS PLP yeast: blocks SARS-CoV papain-like protease in a yeast assay | S. cerevisiae expressing SARS-CoV PLpro, growth rescue | Potency, µM (highest dose often 32.9 µM), for inactives: at the top dose activity, positive = growth rescue, most hits filed as activators | 330,000 compounds, 0.19% hits; calls by dose curve; also: 0% is about no effect; nearly all actives have a fitted effect of over 55% in size
The depositor's hits bear a star; ? = inconclusive; / = no result given. Unless noted, calls follow the shape of the dose curve; as a rule, active = well fitted curve in the direction sought with a large enough effect; inconclusive = small, poorly fitted or top-dose-only effect, or another doubt; inactive = no such curve, though single readings can be large; an effect the other way counts as inactive or inconclusive. Potency is read from the fitted curve at half-maximal effect.

SMILES	Pf growth 48h	Pf growth 96h	Sm TGR block	SARS PLP yeast
CCN(CC)CCn1c(=N)n(CC(=O)c2ccc(Br)s2)c2ccccc21	1.85µM*	1.85µM*	-4.2%	-1.4%
COc1ccccc1OCCn1c(C)c(C=O)c2ccccc21	?	?	5.1%	-1.8%
CCOC(=O)CNC(=S)N(Cc1ccco1)Cc1ccccc1Cl	-14.4%	2.62µM*	-28.7%	0.5%
O=C(c1ccc2nc[nH]c2c1)N1CCN(c2ncc(C(F)(F)F)cc2Cl)CC1	39.1%	?	-21.1%	-5.3%
COc1ccc(Cn2nnnc2CN2CCC(c3nc4ccccc4s3)CC2)cc1	11.7µM*	181.7%	-0.6%	-2.3%
CCS(=O)(=O)c1nc(S(=O)(=O)c2ccc(Cl)cc2)c(N2CCC3(CC2)OCCO3)s1	-15.0%	-0.3%	-0.6%	1.7%
COc1cc2c3nnc(-c4ccc(F)cc4)c-3cn(Cc3cccc(F)c3)c2cc1OC	0.586µM*	1.04µM*	-1.7%	3.3%
O=C(NC(=S)Nc1nc(-c2ccccc2)cs1)c1cncc(Br)c1	?	?	-18.8%	19.1%
O=[N+]([O-])c1ccc(CN2CCN(c3ccc(Cl)cc3)CC2)o1	2.7%	-25.2%	?	-15.2%
O=C1CCCC2=C1C(c1cccc(O)c1)c1c(ccc3ncccc13)N2 (stereo not drawn)	-12.2%	17.8%	31.6µM*	0.3%
Cc1cc(C)c2[nH]c(=O)c(CN(CC3CCCO3)C(=S)NCc3ccco3)cc2c1 (stereo not drawn)	-5.1%	-1.0%	-4.8%	3.3%
Cc1cc2[nH]c(=O)c(=O)[nH]c2cc1S(=O)(=O)NCc1ccc(Cl)cc1	-4.8%	13.1µM*	-27.6%	3.2%
C[C@@H](N)C(=O)O	16.9µM*	19.1%	/	/
CN1CCN(Cc2c(C(=O)N/N=C/c3cccc(Br)c3)nnn2-c2nonc2N)CC1	?	26.1%	-12.9%	-0.3%
CC(C)CCOC(=O)/C(=C/c1ccco1)NC(=O)/C=C/c1ccccc1	?	4.15µM*	-35.0%	-13.7%
Cc1cccc(NC(=O)c2cc(-c3cc(C)ccc3O)n[nH]2)c1	?	?	-17.6%	-1.1%
Cc1nnc(SCC(=O)NC2CC2)n1-c1ccccc1	7.8%	4.65µM*	-9.0%	?
Cc1ccc(C(=O)NCC(=O)NCCc2ccc(S(N)(=O)=O)cc2)s1	0.0%	-21.3%	8.6%	0.7%
CC(=O)N1c2ccccc2C(=O)OC1c1cccnc1 (stereo not drawn)	?	32.9%	-34.4%	13.1%
CCCCn1c(=O)[nH]c(=O)c2c1ncn2Cc1ccco1	/	?	?	8.0%
c1ccc(-c2nc(-c3ccco3)cs2)nc1	105.2%	78.4%	22.4µM*	11.2%
N#Cc1c(SCC(=O)Nc2nncs2)sc2c(O)cc(=O)[nH]c12	-13.4%	?	35.5µM*	-1.6%
O=C(NC12CC3CC(CC(C3)C1)C2)N1CCN(c2ncccn2)CC1	-14.7%	?	/	0.1%
Cc1ccccc1NC(=O)c1ccc([N+](=O)[O-])o1	10.4µM*	3.7µM*	-35.9%	-1.1%
Cc1cccc2sc(NNC(=O)c3ccc(S(=O)(=O)N4CCCC(C)C4)cc3)nc12 (stereo not drawn)	31.2%	38.7%	-16.9%	8.91µM*
SMILES	Pf growth 48h	Pf growth 96h	Sm TGR block	SARS PLP yeast
O=S(=O)(c1ccc(F)cc1)c1snnc1-c1ccccc1	9.28µM*	?	35.5µM*	-14.9%
Cc1ccc2nc(NCc3ccccc3)[nH]c2c1	?	1.17µM*	-3.3%	-5.0%
Cc1c(C(=O)N2CCOCC2)c(S(=O)(=O)Nc2cccc(C#N)c2)c(C)n1C	17.3%	-0.4%	-21.7%	22.3%
CC(C)(CNC(=O)CCC1CCCC1)CNC(=O)CCC1CCCC1	?	10.4µM*	0.6%	-6.1%
CCCCCCN1CC(O)=C(c2ccccc2)C1=N	-12.1%	/	-5.9%	-0.2%
CCOC(=O)c1c(C)n(C)c2ccc(OCC(O)CNCCc3ccccc3)cc12 (stereo not drawn)	?	4.65µM*	-10.5%	0.4%
Cc1ccc(-c2cc(C(=O)NCCN3CCOCC3)c3ccccc3n2)o1	-5.7%	?	44.7µM*	-4.1%
CC(=O)Nc1cccc(-n2nnc(SCC(=O)N(C)c3ccccc3)n2)c1	35.2%	16.4%	4.3%	-0.3%
O=C(Cn1cc(C(=O)C2CC2)c2ccccc21)Nc1ccc(Br)cc1	/	/	-2.4%	/
CC1=NNC(=O)/C1=C\c1cn(-c2ccccc2)nc1-c1ccc(F)cc1	5.22µM*	53.5%	-1.5%	-5.1%
CCOC(=O)CCCCCC(=O)Nc1ccc2c(c1)CC(=O)N([C@@H](C)CO)C[C@H](C)[C@@H](CN(C)C(=O)Nc1ccc3c(c1)OCO3)O2	/	/	/	-39.8%
COC(=O)C1=C(C)NC(C)=C(C(=O)OC(C)C)C1c1cccc2nonc12 (stereo not drawn)	/	/	-2.8%	-0.2%
